Test results: PubChem BioAssay AID504834 (National Center for Advancing Translational Sciences (NCATS), 2011)
Out of some 320,000 compounds screened, about 22,000 (6.9%) were called active. Roughly 27% stayed inconclusive and do not appear here. What follows is part of a selection rich in actives, with near analogues and random picks from the rest. A number with no mark means an inactive call. Calls follow the shape of the dose curve; as a rule, active = well fitted inhibition curve with a large enough effect; inconclusive = small, poorly fitted or top-dose-only effect, or another doubt; inactive = no such curve, though single readings can be large or run the other way.

test: Primary qHTS for delayed death inhibitors of the malarial parasite plastid, 96 hour incubation; conditions: P. falciparum luciferase reporter growth; series mostly up to 28.7 µM; activity change, negative = inhibition: at the top concentration
Summary of the method: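 Readout is luminescence from an integrated firefly luciferase in P. falciparum. Red cells, 2% hematocrit and 0.05% parasitemia final, were cultured with compound through two parasite generations (96 hours) at 37 C, 5% CO2.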
% is scaled to controls: 0 for no effect and ±100 for the full control effect; potency is read from the fitted curve at half-maximal effect.

SMILES | activity change, negative = inhibition | Potency
COc1ccc(CCNC(=O)Cn2c(=O)n(CC3CCCO3)c(=O)c3ccccc32)cc1OC (configuration not stated) | -9.63% | 
CC(C)NC(=O)C(c1ccc(F)cc1)N(C(=O)CCC(=O)Nc1ccccn1)c1ccccc1F (configuration not stated) | 0.184% | 
O=C(O)CCn1c(Cc2ccccc2)nc2ccccc21 | -16.9% | 
Cc1noc(C)c1C(=O)OCC(=O)/C=C1\N(C)c2ccccc2C1(C)C | -15.2% | 
NS(=O)(=O)c1ccc(NC(=S)N2CCCC2)cc1 | 6.43% | 
O=c1cc(CSc2ccccn2)nc(N2CCN(c3ccccc3)CC2)[nH]1 | -8.4% [at 5.75 µM] | 
COc1ccc(CCNC(=S)N2CCN(S(=O)(=O)c3ccc(F)cc3)CC2)cc1 |  | 2.94 µM (active)
Cc1nc2nc(SCC(=O)Nc3cccc(F)c3)[nH]c2cc1Br | 16.6% | 
O=C1C=CC(=O)N1c1ccc(N2CCCCC2)cc1 | -18.3% | 
O=C(NCC(=O)N1CCCCCCC1)c1ccccc1Cl | 70.2% | 
CCCn1c2ccccc2c2cnn(CC(=O)NCCCN3CCCCC3CC)c(=O)c21 (configuration not stated) | 9.2% | 
Cc1ccc(CC2C(=O)N(c3ccc(F)cc3)C(=O)C2C)cc1 (configuration not stated) | 87.4% | 
Cc1ccc(CC2CC(=O)N(c3cc(C)ccc3C)C2=O)cc1 (configuration not stated) | -18.3% | 
Cc1cccc(-n2c(N)c(C(=O)N3CCN(C)CC3)sc2=S)c1 | -0.499% | 
Cc1nc2ccccc2c(=O)n1NC(=O)c1ccc(Cl)c([N+](=O)[O-])c1 | 232% | 
COc1ccccc1CNS(=O)(=O)c1c(C)[nH]c(C)c1C(=O)N1CCCCC1 | 12.7% | 
CCOC(=O)C1=NNC2(c3ccc(Cl)cc3)C(=O)N(c3cc(C)cc(C)c3)C(=O)C12 (configuration not stated) | 0% | 
CCOc1ccc2nc(N(CCN(C)C)C(=O)c3ccc4ccccc4c3)sc2c1 | -14.3% | 
OC(CNCc1ccc2c(c1)OCO2)COc1ccccc1 (configuration not stated) | -21.4% | 
COCCCNC(=S)N1CCN(c2nc(-c3cccc(OC)c3)cs2)CC1 | 10.2% | 
CN(CC(=O)NCc1ccc(Cl)cc1)S(=O)(=O)c1cccs1 | 22.6% | 
Cc1cccc(NS(=O)(=O)c2ccc(C(=O)NCC(C)(C)N3CCOCC3)cc2)c1C | 0.321% | 
O=C(COC(=O)c1ccccc1)c1ccc2c(c1)OCCO2 | 123% | 
CCOCCCNc1c(CC)c(C)c(C#N)c2nc3ccccc3n12 | -16.7% | 
O=C(Nc1ccc2oc(-c3ccc4ccccc4c3)nc2c1)c1cccs1 |  | 4.65 µM (active)
O=C(CN(c1cccc(Cl)c1)S(=O)(=O)c1ccccc1)NN=C1CCCC1 | -104% | 

SMILES | activity change, negative = inhibition | Potency
COc1ccc(OC)c(-c2csc(-c3cccs3)n2)c1 | 69% | 
CCCCn1c(N)c(N(CC)C(=O)c2ccc(N(C)S(=O)(=O)c3ccc(C)cc3)cc2)c(=O)[nH]c1=O | -16.1% | 
O=C(Cc1ccc(-n2c(=O)[nH]c3ccccc3c2=O)cc1)N1CCN(c2cccc(Cl)c2)CC1 | 6.21% | 
C#CCOCCOCCOCCNc1nc(N2CCN(C(=O)[C@H](CCCCN)n3cc([C@@H](N)C(C)CC)nn3)CC2)nc(N2CCN(C(=O)[C@H](Cc3ccc(O)cc3)n3cc([C@@H](N)C(C)CC)nn3)CC2)n1 (some centres not stated) | -11.3% | 
CN(c1ccccc1)S(=O)(=O)c1ccc2[nH]c(=O)[nH]c2c1 | 11.2% | 
CCCCN1C(=O)C(=O)N(CC(=O)Nc2cccc(C(C)=O)c2)C1=O | -16.1% | 
C=CCN1C(=O)c2ccc(C(=O)N3CCC(C(=O)OCC)CC3)cc2C1=O | 61.5% | 
COc1ccc(-c2nn3c(-c4ccccc4)nnc3s2)cc1OC | 96.6% | 
O=C(NC1CCN(Cc2ccccc2)CC1)c1c(F)cccc1F | 84.5% | 
COc1ccccc1CNC(=O)C1CCN(S(=O)(=O)c2ccc3c(c2)OCCO3)CC1 | 53.5% | 
COc1ccc([C@H]2CC(=O)C=C(c3ccc(OC(F)(F)F)cc3)C2)cc1OC |  | 11.7 µM (active)
COc1ccc(NC(=O)CCN2CCCC2)c(OC)c1 | -23.8% | 
CCc1ccccc1NC(=O)Cc1cn(C)c2ccccc12 |  | 13.1 µM (active)
O=C(Nc1ccc(C(=O)O)cc1)/C(=C\c1ccccc1)NC(=O)c1ccc(Br)cc1 | 52.1% | 
O=[N+]([O-])c1ccc2nc(-c3ccccn3)[nH]c2c1 | -13.9% | 
CCOc1ccccc1NC(=O)COc1ccc(S(=O)(=O)N2CCCC2)cc1 |  | 8.28 µM (active)
N#CC(C#N)=CN=c1ccn(Cc2ccc(Cl)cc2Cl)cc1 |  | 1.17 µM (active)
CCCCCCC(=O)Nc1nc(C)c(-c2csc(Nc3cc(Cl)ccc3OC)n2)s1 |  | 2.62 µM (active)
CCN1CCN(C(=O)c2ccc(CN(c3ccc(C)c(C)c3)S(C)(=O)=O)cc2)CC1 |  | 10.4 µM (active)
CCCCC(NS(=O)(=O)c1ccc(C)cc1)C(=O)Oc1ccc2c3c(c(=O)oc2c1)CCC3 (configuration not stated) | 19.9% | 
COCCNc1nc(N)c([N+](=O)[O-])c(NCCO)n1 | 31.3% | 
CC1(C)COC(c2cccn2Cc2ccccc2Cl)=N1 |  | 9.28 µM (active)
CCOC(=O)C1=C(c2ccc(OC)cc2)C(=O)c2ccccc2C1=O | 2.89% | 
O=C(CCNC(=O)c1ccccc1)Nc1nc2ccccc2s1 | 80.1% | 
O=C(Nc1ccccc1-c1nnn(CC(=O)N2CCN(c3ccccc3)CC2)n1)c1cccs1 |  | 9.28 µM (active)
Cn1c2ccccc2c2c(C(=O)N3CCN(c4ccc(F)cc4)CC3)cn(C3CCCC3)c(=O)c21 | 18.6% | 
